Bioassay records: PubChem BioAssay, several laboratories
Compounds with a hit are over-represented: about 27% of the library has one in this group of screens.
CYP2C9 inh: blocks human cytochrome P450 2C9; P11712; CYP2C9 Supersomes, luciferin-H conversion, luminescence; inhibition, % at 5 µM; actives 20% (n = 96,000); AID 777;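 active = blocking of liver enzyme CYP2C9 beyond about 50% at 5 µM, limit read from the data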
Target sequence (P11712 whole entry, looked up): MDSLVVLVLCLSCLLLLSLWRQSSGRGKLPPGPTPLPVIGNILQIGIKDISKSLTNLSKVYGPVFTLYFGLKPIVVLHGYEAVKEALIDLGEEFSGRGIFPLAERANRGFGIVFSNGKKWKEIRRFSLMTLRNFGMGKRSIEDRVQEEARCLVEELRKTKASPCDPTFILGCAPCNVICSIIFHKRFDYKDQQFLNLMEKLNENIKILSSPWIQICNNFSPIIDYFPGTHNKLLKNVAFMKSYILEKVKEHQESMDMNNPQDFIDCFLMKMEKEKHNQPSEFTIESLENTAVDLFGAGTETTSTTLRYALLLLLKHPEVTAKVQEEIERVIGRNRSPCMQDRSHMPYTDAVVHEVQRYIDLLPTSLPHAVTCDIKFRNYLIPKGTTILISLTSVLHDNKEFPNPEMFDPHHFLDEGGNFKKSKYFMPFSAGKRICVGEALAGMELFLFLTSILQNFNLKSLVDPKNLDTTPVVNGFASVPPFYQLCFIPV
sEH act: soluble epoxide hydrolase (human) activation; purified human sEH enzymatic activity, activator screen; actives 0.04% (n = 91,000); P34913; activation, % at 2 µM; in the data active = activation above about 37%
CYP2C9 act: activators of human CYP2C9; P11712; recombinant CYP2C9, luciferin-H conversion, luminescence; hits give high values; factor 1 = untreated enzyme, 0 = blocked; activation factor at 5 µM; actives 1.4% (n = 96,000);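 active = activation factor of 2 or more for CYP2C9 at a 5 µM dose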;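 also: 0 = sulfaphenazole-blocked wells and 1 = vehicle-only wells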
sEH inhibitor: blocks human soluble epoxide hydrolase activity; P34913; recombinant human sEH enzymatic activity assay; inhibition, % at 2 µM; actives 0.34% (n = 91,000); in the data active = inhibition above about 80%
CYP2C19 inhib: human CYP2C19 inhibition. actives 21% (n = 96,000). inhibition, % at 5 µM. P33261. CYP2C19 Supersomes, luciferin-H EGE luminescence, 30 min;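 active = CYP2C19 inhibition above a set limit at 5 µM in the primary screen, cut at about 50% in these data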;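 also: plate controls were negative control wells for no effect and 2.5 mM tranylcypromine positive control for full effect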
CYP2C19 act: activators of human cytochrome P450 2C19; activation factor at 5 µM; P33261; recombinant CYP2C19, luciferin-H EGE luminescence; hits give high values; 0 = fully inhibited enzyme, 1 = untreated enzyme; AID 1025; 96,000 tested, under 10 active;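 active = activation factor of at least 2 at 5 µM in the primary screen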;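 also: 0 = wells with 2.5 mM tranylcypromine and 1 = vehicle-only wells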
The depositor's hits bear a star; · = not tested or not shown.

SMILES	CYP2C9 inh	sEH act	CYP2C9 act	sEH inhibitor	CYP2C19 inhib	CYP2C19 act
COc1ccc(Cc2nn3c(-c4ccccc4OC)nnc3s2)cc1	60*	·	0.4	·	82*	0.2
O=[N+]([O-])c1ccc(Sc2cccc3cccnc23)cc1	42	13	0.6	-17	84*	0.2
CC(/C=N/NC(=O)c1cc(-c2ccc(Cl)cc2)nc2ccccc12)=C\c1ccco1	89*	10	0.1	-8	5	1
COc1ccc(-c2ccnc(-c3ccc(OCCCF)cc3)n2)cc1	51*	19	0.5	-16	20	0.8
Cc1ccccc1Cn1nc(C)c(NC(=O)c2cc3nc(-c4ccco4)cc(C(F)(F)F)n3n2)c1C	47	13	0.5	-12	-4	1
COc1cc2c(N3CCOCC3)cc(O)c(CC(=O)Nc3ccccc3)c2cc1OC	10	18	0.9	-19	19	0.8
Cc1[nH]n(-c2ccccc2)c(=O)c1Sc1ccc(Cl)cc1	86*	0	0.1	-1	52*	0.5
CCN(CC)C(=O)CSc1nnc2sc3ccccc3n12	-84	·	1.8	·	77*	0.2
COC(=O)C1=C(C)NC2=C(C(=O)CCC2)C1c1cn(Cc2ccc(Br)cc2)nc1-c1ccccc1 (stereo unspecified)	86*	4	0.1	-2	48	0.5
CCCCNC(=O)CSc1nnc(NC(C)=O)s1	5	·	0.9	·	12	0.9
COc1cc(C(=O)NCCOc2ccccc2)c(Br)c(OC)c1OC	21	-8	0.8	10	65*	0.3
CCOC(=O)c1cnc(Nc2nc3ccccc3o2)nc1CN1CCN(c2ccccc2)CC1	·	-8	·	4	·	·
Cc1ccc2oc(=O)c3cnn(CC(=O)N4CCCc5ccccc54)c3c2c1	55*	0	0.4	0	-2	1
Cc1cc(N2CCC(C(=O)Nc3ccc(F)cc3)CC2)nc(-c2ccccc2)n1	62*	-71	0.4	71	82*	0.2
OCCOCCn1c2ccccc2c2ccccc21	21	·	0.8	·	55*	0.5
CCC(OC(=O)c1cccs1)C(=O)NC1CCCCC1 (stereo unspecified)	28	4	0.7	-3	75*	0.2
COc1ccccc1NC(=O)CSc1nnc(C)n1CCc1ccccc1	53*	-2	0.5	2	41	0.6
N#Cc1c(C(F)(F)F)cc(-c2ccc(Cl)cc2)[nH]c1=O	55*	·	0.4	·	0	1
COc1cc2c(C)nc3onc(-c4ccccc4)c3c2cc1OC	77*	-9	0.2	8	54*	0.5
CCOC(=O)c1ccc2c(c1)nc(COc1ccc(OC)cc1)n2CC	55*	17	0.4	-17	76*	0.2
CCOC(=O)NC1(NC(C)C)Oc2ccccc2O1	12	-1	0.9	0	31	0.7
O=C(NCc1ccco1)c1ccc2c(c1)N(Cc1ccccc1)C(=O)CS2	78*	-36	0.2	36	35	0.7
O=C(NCC1CCCO1)C1CCN(S(=O)(=O)c2cccnc2)CC1 (stereo unspecified)	-5	0	1	2	8	0.9
O=C(NCCC(=O)N1CCNC1=O)OCc1ccccc1	-32	·	1.3	·	24	0.8
COc1ccccc1CC(=O)Nc1ccccc1C(=O)O	44	8	0.6	-5	1	1
SMILES	CYP2C9 inh	sEH act	CYP2C9 act	sEH inhibitor	CYP2C19 inhib	CYP2C19 act
CCc1nnc(NC(=O)CSc2nc3ccccc3s2)s1	58*	3	0.4	0	19	0.8
O=C1C2C(c3ccccc3)C=CC(c3ccccc3)C2C(=O)N1c1ccncc1 (stereo unspecified)	82*	-7	0.2	8	97*	0
CC(Nc1ccc(Br)cc1)C(=O)N/N=C/c1ccccc1OCc1ccccc1 (stereo unspecified)	95*	4	0	-3	89*	0.1
Cc1ccc(S(=O)(=O)N(Cc2ccc(F)cc2)Cc2ccco2)cc1	13	5	0.9	-7	21	0.8
Cn1c(C(C#N)/C(=N\S(=O)(=O)c2cccs2)c2ccccc2)nc2ccccc21 (stereo unspecified)	28	15	0.7	-13	2	1
CCOc1ccc2nnc(-c3ccc(Br)cc3)n2n1	·	-8	·	7	·	·
CCC(=O)NC(=S)N1CCN(c2ccc([N+](=O)[O-])cc2Cl)CC1	-4	8	1	-8	68*	0.3
COc1ccc(/C=N/n2c(SC)nnc(C(C)(C)C)c2=O)c(OC)c1	0	1	1	3	5	0.9
O=C(CSc1ccc2nnc(-c3ccccn3)n2n1)N1CCN(c2ccccc2)CC1	-1	14	1	-14	38	0.6
CCOC(=O)c1c(C)oc(/N=C/c2ccccc2O)c1C#N	29	·	0.7	·	13	0.9
COc1ccc(-n2c(Cn3c(=O)sc4ccccc43)nnc2SCC(=O)N2CCOCC2)cc1	24	-6	0.8	4	-3	1
COc1ccccc1OCC(=O)NCc1ccco1	0	-2	1	2	17	0.8
O=C(c1cccc(C(F)(F)F)c1)N1CCOC12CCN(c1ncc(C(F)(F)F)cc1Cl)CC2	20	-5	0.8	7	9	0.9
Cc1ccc(NC(=O)CCC(=O)NNC(=O)c2ccco2)cc1C	-2	-5	1	6	2	1
CCn1c(O)c(C=Nc2ccccc2)n(-c2ccccc2)c1=S	2	5	1	-2	13	0.9
CC1(C)CC(=O)C(C(=O)/C=C/NCCc2ccccc2)C(=O)C1	74*	-7	0.3	6	3	1
COC(=O)[C@H](CCSC)NC(=O)NC1CCN(Cc2ccccc2)CC1	-8	-6	1.1	7	-23	1.2
COc1cccc(-c2nnc(SCC(=O)N3CCOCC3)o2)c1	10	0	0.9	1	-9	1.1
Nc1nc2ccc(Oc3ccccc3)cc2s1	71*	·	0.3	·	68*	0.3
COc1cc(/C=N/n2cnnc2)ccc1OCc1ccccc1	68*	-16	0.3	17	70*	0.3
CC1CCc2c(sc3ncnc(N4CCOCC4)c23)C1 (stereo unspecified)	13	0	0.9	2	47	0.5
O=C(CSc1ncnc2c1oc1ccccc12)N1CCc2ccccc2C1	18	·	0.8	·	12	0.9
COc1ccc(Cl)cc1NC(=O)CCn1cnc2ccccc2c1=O	-130	0	2.3*	2	66*	0.3
COc1ccc(NC(=O)CSc2nnc(-c3ccccc3C)n2C)cc1	20	-4	0.8	2	19	0.8
COc1ccccc1NC(=O)c1ccc(Br)o1	-138	-2	2.4*	3	33	0.7
CCc1cc(=O)oc2cc(C)c(CN3CCCC(C)C3)c(O)c12 (stereo unspecified)	38	-4	0.6	6	44	0.6
CCCCCCC1CC(CSc2ncn[nH]2)OC1=O (stereo unspecified)	67*	·	0.3	·	91*	0.1
COC(=O)c1ccc(N2C(=O)CC(N(C)CCc3ccc(OC)c(OC)c3)C2=O)cc1 (stereo unspecified)	54*	-14	0.5	14	62*	0.4
CCOc1ccc(NC(=O)CN(C)S(=O)(=O)c2cccs2)cc1	-32	3	1.3	-2	20	0.8
